From PubChem BioAssay
Cycloheximide cs = Cycloheximide Counterscreen for Small Molecule Inhibitors of Shiga Toxin | cell reporter, cycloheximide protein synthesis inhibition counterscreen | max response, % | hit rate 12% among 300,000 | AID 2314, 2010; in the data active means max response mostly above about 13%, no sharp cut-off; inactive means mostly below about 14%; further: read at 38.3 µM for the half of the compounds with a filed dose; 0% is about no effect
Pf growth 48h = Primary qHTS for delayed death inhibitors of the malarial parasite plastid, 48 hour incubation. hit rate 5.9% among 310,000. P. falciparum luciferase growth in erythrocytes, 48 h. Potency, µM (titrated, usually from 28.7 µM), for inactives: at the top dose activity change, negative = inhibition, usual class: inhibitors; further: potency means the concentration at half of the fitted maximal effect; on the % scale 0 is the no-effect control and ±100 the full control effect
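First compound was added to culture medium, then infected red cells at 0.1% parasitemia and 2% hematocrit (final). After incubation at 37 C under 5% CO2, luciferase detection reagent was dispensed and light output recorded.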
AMA1 RON2 block = qHTS for Inhibitors of AMA1-RON; Towards Development of Antimalarial Drug Lead: Primary Screen; Plasmodium falciparum AMA1 (3D7) - RON2 peptide interaction; AlphaScreen AMA1-biotinylated RON2 peptide binding; Potency, µM (doses to about 58.2 µM), inactives show at the top dose activity change, negative = inhibition, actives largely listed as inhibitors; hit rate 0.2% among 360,000;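 further: potency means the concentration at half of the fitted maximal effect; 0% = vehicle wells and -100% = peptide control; nearly all actives have a fitted effect of over 45% in size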
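AMA1 (3D7) with his tag at 25 nM final met compounds first, then biotinylated RON2 peptide at 25 nM; detection used donor plus acceptor beads, 10 µg/mL apiece, read by AlphaScreen after 30 min at room temperature.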
Shiga inhibitor = A qHTS for Small Molecule Inhibitors of Shiga Toxin | inhibition, % at 38.7 µM | hit rate 9.2% among 290,000 | Vero cells, Shiga toxin protein synthesis inhibition reporter; in the data active means inhibition mostly above about 28%, no sharp cut-off; inactive means mostly below about 43%; further: 0% is about no effect
HCV inh = qHTS Assay for Inhibitors of Hepatitis C Virus (HCV) | hit rate 3.4% among 340,000 | Huh7.5.1 HCVcc-Cre infection, luciferase reporter, 44 h | Potency, µM (series often up to 41.8 µM), for inactives: top-dose activity change, negative = inhibition, hits mostly inhibitors; further: potency means the concentration at half of the fitted maximal effect; on the % scale 0 is the no-effect control and ±100 the full control effect
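Seed cells (1,000/well) for 4 h; treat with compound and infect with HCVcc-Cre, moi about 0.5. Incubate 44 h, then detect luciferase activity.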
Pf growth 96h = Primary qHTS for delayed death inhibitors of the malarial parasite plastid, 96 hour incubation | P. falciparum luciferase reporter growth, 96 h | Potency, µM (top dose mostly 28.7 µM), for the others: top-dose activity change, negative = inhibition, hits mostly inhibitors | hit rate 6.9% among 320,000 | AID 504834, 2011; further: potency means the concentration at half of the fitted maximal effect; on the % scale 0 is the no-effect control and ±100 the full control effect
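96 h incubation, 37 C, 5% CO2, of luciferase-reporter P. falciparum-infected RBCs (2% hematocrit, 0.05% parasitemia final) with test compounds; endpoint luminescence.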
* = called active by the depositor; i = inactive; ? = inconclusive; . = no result shown; ! = not confirmed by another sample; [ ] = another dose, or the depositor's remark. Rows were chosen to be rich in hits. Some 21% of all compounds tested hit in one or more screens of this group. Unless noted, the call rests on the fitted dose curve; in most records, active means well fitted curve in the direction sought with a large enough effect; inconclusive means small, poorly fitted or top-dose-only effect, or another doubt; inactive means no such curve, though single readings can be large; an effect the other way counts as inactive or inconclusive.

SMILES	Cycloheximide cs	Pf growth 48h	AMA1 RON2 block	Shiga inhibitor	HCV inh	Pf growth 96h
CCS(=O)(=O)n1nc(-c2ccc(Cl)cc2)nc1SCc1ccccc1	19*	188%	6%	60*	-6%	117%
Cc1onc(-c2ccccc2)c1C(=O)N1CCN(Cc2ccccc2)CC1	-3	6%	1%	-31	-9%	7%
c1ccc2c(c1)ncn2-c1ncnc2sc3c(c12)CCCC3	-5	19%	13%	-34	-5%	-1%
COc1cccc(/C=N/NC(=O)CC(C)O)c1OC/C=C/c1ccccc1 (stereo not given)	4	-19%	60%	23	.	4%
Cc1ccc(C(=O)C(c2ccccc2)N2Cc3ccccc3C2=N)cc1 (stereo not given)	2	?	?	11	?	10µM*
Cc1ccc(-c2cc(-c3ccccc3)no2)c(O)c1	43*	?	-4%[11.6 µM]	0	9%	?
Cc1ccc(S(=O)(=O)N2CCC(C(=O)Nc3nnc(C)s3)CC2)cc1	-3	7%	-1%	-25	4%	13%
O=C(NNC(=O)c1cccc2ccccc12)c1ccc(Cl)cc1	.	.	37%	.	?	.
CCCCn1c(=N)n(CC(=O)c2ccc(OC)cc2)c2ccccc21	-2	?	.	-9	.	?
CCCSc1nn2c(=O)c3ccccc3nc2s1	39*	.	1%	66*	-9%	-2%
COc1ccccc1-n1c(=O)oc2ccc(Cl)cc2c1=O	59*	?	5%	86*	?	-27%
Cc1nnc(SCC(=O)NC(C)(C)C)n1NCc1c(F)cccc1Cl	-6	10%	-2%	-1	-22%	2.3µM*
CCOC(=O)[C@H](C)N1[C@H](C)[C@H](c2ccccc2)Oc2ccc(Cl)cc2S1(=O)=O	.	.	-1%	.	19%	.
CCOC(=O)Nc1ccc2c(c1)N(C(=O)OCCN(C)C)c1ccccc1CC2	-5	-10%	-1%	-13	-20%	1.5µM*!
OC(c1cccc(Cl)c1)c1nc(/C=C/c2ccc(C(F)(F)F)cc2)cs1 (stereo not given)	.	.	5%	.	.	.
C/C(=N\NC(=O)Cn1ccc(C(F)(F)F)n1)c1ccc2c(c1)OCO2	7	34%	-1%	28	-20%	30%
O=c1c2ccccc2nnn1-c1ccccc1[N+](=O)[O-]	.	.	-10%	.	.	.
CC(C)(Oc1ccc(C2CCCc3ccccc32)cc1)C(=O)O (stereo not given)	.	-7%	.	.	.	-7%
COc1ccc(NC(=O)c2ccc(-n3nc(C)cc3C)cc2)cc1OC	2	8%	-7%	-10	7.1µM*	57%
O=C(c1ccc2ccccc2n1)N(CCO)Cc1ccccc1	-3	-21%	3%	-10	11%	3%
Cn1nnc(NC(=S)NC(=O)Cc2ccccc2)n1	6	-18%	62%	17	1%	2.1µM*
CCN(CC)CCNc1nc2c(c(=O)[nH]c(=O)n2C)n1CC(O)COc1ccc(Cl)cc1Cl (stereo not given)	-3	?	1%	-5	17%	12µM*
COc1cc(/C=N/Nc2snc(SC)c2C#N)ccc1O	27*	48%	6%	34	?	129%
CCc1cc2c(=O)c(-c3nc4ccccc4n3C)coc2c(CN2CCCCC2)c1O	0	-19%	-5%	6	10%	2.9µM*
COc1ccc(-c2cn(CCO)c(-c3ccc(Cl)nc3)n2)cc1	.	?	-1%	.	48%	?
SMILES	Cycloheximide cs	Pf growth 48h	AMA1 RON2 block	Shiga inhibitor	HCV inh	Pf growth 96h
COc1ccc(C)cc1NC(=O)CO/N=C(\N)CC(=O)NC1CCCCC1	.	?	-2%	.	-15%	?
Cc1ccc(CSc2nnc(SCC(=O)N/N=C/c3ccccc3OCC(=O)O)s2)cc1	21*	158%	-3%	44*	-4%	105%
CCC1=[N+](CC(=O)c2ccc(C)cc2)CCn2c(C)ccc21	23*	3.3µM*	-16%	13	?	?
CCOc1ncccc1C(=O)OCC(=O)c1cc(OC)ccc1OC	-1	-9%	-15%	-21	?	5%
O=C1Nc2ccccc2N=C(c2ccccc2)C1N1CCOCC1 (stereo not given)	3	15%	-3%	6	-7%	-13%
Cc1csc(=O)n1CC(=O)OCC(=O)NC(C)c1ccc(F)cc1 (stereo not given)	.	-22%	7%	.	-5%	-1%
CN(CC(=O)NCCc1ccccc1)S(=O)(=O)c1cccs1	15	31%	-7%	22	10%	5%
O=C1CCCN2N=C(SCC(=O)Nc3ccc(OC(F)(F)F)cc3)SC2=N1	-3	-17%	3%	37	25%	12µM*
Cn1cc(/C=C/c2cc[n+](C)cc2)c2cc(F)ccc21	18	0.26µM*	6%	-11	0.56µM*	0.13µM*
CN(C)CCNC(=O)C1(O)c2cc(Br)ccc2NC(=O)N1c1ccc(Cl)cc1 (stereo not given)	10	-3%	28%	-5	23%	2%
O=C(CSc1cn(CC(=O)N2CCOCC2)c2ccccc12)N1CCOCC1	2	0%	-2%	-7	12%	?
CC(=O)c1ccc2c(c1)N(CCCN1CCC(CCO)CC1)c1ccccc1S2	.	8.1µM*	-6%	.	3.2µM*	?
O=C(Nc1cccc(/C=C/c2nc3ccccc3c(=O)[nH]2)c1)c1ccccc1Cl	11*	4%	-1%	39	5µM*	3%
O=[N+]([O-])c1ccc(-c2nnc(-c3ccccc3)c(NCCCO)n2)cc1	-3	?	2%	23	8%	5.2µM*
COc1ccc2c(c1)C(c1ccc(C)cc1)CC(=O)O2 (stereo not given)	10	.	.	i	.	.
Cc1ccc2c(c1)c1c3n2CCN(C(=O)CCl)C3CCC1 (stereo not given)	9.8*	?	-5%	24	22µM*	?
Cc1cc(C)cc(OCC(=O)Nc2ccc(F)cc2)c1	14	?	6%	36	?	-64%
CCc1ccc(-c2cc(C)no2)cc1S(=O)(=O)NCCc1ccc(OC)c(OC)c1	1	0%	0%	-1	-30%	12µM*
